NRP1-CendR mod: alters CendR peptide binding to human NRP-1; O14786; FAM-RPARPAR peptide binding to NRP-1, fluorescence polarization; inhibition, % at 25 µM; actives 0.85% (n = 360,000);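 active means inhibition or corrected inhibition above about 18%, plus a signal ratio from 0.5 to 1.5, limit read from the data, passing the limit was not always enough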
HNF4A DNA FP: change in binding of human HNF4 alpha to DNA. P41235. HNF4a-FITC DNA binding, fluorescence polarization, 1 h. activity change, % at 10 µM. actives 0.3% (n = 360,000). AID 1224865; in the data active means activity change above about 30%, passing the limit was not always enough
Rpn11 inh: blocks the human proteasome subunit Rpn11. O00487. human 26S proteasome, Ub4-pepOG fluorescence polarization; 20S core pre-blocked with epoxomicin. inhibition, % at 20 µM. actives 0.59% (n = 360,000);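 active means inhibition at 20 µM, scaled to each plate's controls, above about 33%, limit read from the data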
Target sequence (O00487 whole entry, looked up): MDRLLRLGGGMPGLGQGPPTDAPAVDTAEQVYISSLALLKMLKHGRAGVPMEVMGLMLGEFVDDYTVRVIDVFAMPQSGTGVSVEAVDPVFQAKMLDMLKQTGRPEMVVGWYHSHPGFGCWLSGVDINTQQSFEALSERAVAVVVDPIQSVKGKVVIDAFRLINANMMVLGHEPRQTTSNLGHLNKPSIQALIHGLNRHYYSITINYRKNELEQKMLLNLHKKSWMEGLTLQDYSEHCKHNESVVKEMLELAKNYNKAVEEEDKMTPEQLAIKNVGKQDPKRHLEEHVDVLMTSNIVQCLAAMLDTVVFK
PHOSPHO1 inh: blocks human PHOSPHO1 phosphatase activity | Q8TCT1 | recombinant PHOSPHO1, absorbance phosphatase assay | inhibition, % at 13.3 µM | actives 1.1% (n = 290,000); in the data active means inhibition above about 60%
Target sequence (Q8TCT1 whole entry, looked up): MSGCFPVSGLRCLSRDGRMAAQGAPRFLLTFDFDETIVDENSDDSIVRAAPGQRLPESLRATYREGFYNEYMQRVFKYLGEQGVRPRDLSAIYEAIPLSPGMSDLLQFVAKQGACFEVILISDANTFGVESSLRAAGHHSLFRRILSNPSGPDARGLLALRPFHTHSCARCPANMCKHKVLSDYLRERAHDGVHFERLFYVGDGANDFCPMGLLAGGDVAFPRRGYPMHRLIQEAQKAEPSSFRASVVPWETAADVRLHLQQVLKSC
Fh CTSL1 inh: blocks F. hepatica cathepsin L1 in PFM18AAP counter-screen; recombinant F. hepatica cathepsin L1, Z-Leu-Arg-MCA fluorescence; inhibition, % at 5.96 µM; actives 0.49% (n = 300,000); AID 1906;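 active means inhibition above the mean of all tested compounds plus 3 SD, set per screening campaign, cut at about 17% in these data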;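 further: 0% = plate median of test compound wells and 100% = 1 µM Z-Phe-Ala-diazomethylketone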
TPT1 inh: blocks Candida albicans tRNA 2'-phosphotransferase; recombinant caTPT1, FP RNA substrate dephosphorylation; inhibition, % at 5 µM; actives 0.81% (n = 300,000); AID 1962;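 active means inhibition above the mean of all tested compounds plus 3 SD, set per screening campaign, cut at about 24% in these data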;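 further: plate controls were DMSO alone for no effect and ferristatin control at 100 nM for full effect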
* hit, by the source's call; x = no result shown. Compounds with a hit are over-represented: about 3.3% of the library has one in this group of screens.

SMILES | NRP1-CendR mod | HNF4A DNA FP | Rpn11 inh | PHOSPHO1 inh | Fh CTSL1 inh | TPT1 inh
O=C(CSc1cc(Cl)ccc1Cl)NCC(=O)Nc1ccc(F)c(F)c1F | 7 | -3 | -8 | -3 | 18* | 1
O=C(O)c1ccccc1OC(=O)C12CC3CC(CC(C3)C1)C2 | 2 | 6 | -3 | 32 | -2 | -2
CN(Cc1ccco1)C(=O)Cn1cc(S(=O)(=O)N2CCCC2)c(S(=O)(=O)N2CCCC2)c1 | 4 | -4 | -6 | 34 | -4 | -1
Cc1ccc(-n2cc(C(=O)c3ccc(N4CCN(C)CC4)cc3)nn2)cc1Cl | 4 | 105* | 7 | 2 | 8 | 2
Cc1ccc(S(=O)(=O)CCC(=O)NCc2ccc(Cl)cc2)cc1 | 2 | 0 | 0 | -11 | 6 | -1
O=C(NCc1ccccc1)C(=O)NCC1OCCN1S(=O)(=O)c1ccc([N+](=O)[O-])cc1 (centres undefined) | 20 | 32* | -2 | 40 | 2 | -2
COc1cc(OC)c(C2CC(=O)N3CN(C)CSC3=C2C#N)cc1OC (centres undefined) | 12 | 1 | 6 | 48 | 1 | -1
CCN(CC)CCNC(=O)c1ccc(NC(=O)Cc2cccc3ccccc23)cc1 | 2 | 3 | -4 | 2 | -4 | -2
CCOc1cc(N2CCOCC2)c(OCC)cc1NC(=O)[C@H](C)N1C(=O)C2CC=CCC2C1=O (some centres undefined) | -11 | 0 | -5 | 63* | -2 | 2
CCOC(=O)N1CCN(C(=O)c2ccc3c(=O)n(-c4ccc(OC)cc4)c(=S)[nH]c3c2)CC1 | 1 | -3 | -1 | -8 | -1 | -5
Cc1ccc(N(Cc2ccccc2)C(=O)c2ccc(F)c(S(=O)(=O)N3CCOCC3)c2)cc1 | 17 | 0 | 1 | x | -1 | 0
CS(=O)(=O)Nc1cccc(C2=NN(S(C)(=O)=O)C(c3ccc4c(c3)OCO4)C2)c1 (centres undefined) | -90 | 36* | 1 | 3 | -4 | 3
COc1ccc(C(=O)NC(=S)N2CCCC2)cc1 | -7 | 6 | 0 | -72 | 0 | 0
O=C1C=C(NCCN2CCOCC2)C(=O)c2cnccc21 | x | x | x | -4 | 100* | -2
CC(C)(C)n1cnc2cc(NS(=O)(=O)c3ccccc3)ccc21 | 23* | 1 | -6 | 11 | 2 | -3
Cc1ccc(Cn2c(=N)n(CC(=O)c3ccc([N+](=O)[O-])cc3)c3ccccc32)cc1 | -25 | 64* | x | 3 | 0 | 2
Cc1cccc2sc(NC(=O)CN3C(=O)C4CC=CCC4C3=O)nc12 (centres undefined) | 32* | -1 | -4 | 32 | -2 | -3
S=C1SCN(Cc2cccnc2)CN1Cc1ccccc1 | -6 | 2 | 1 | 2 | 6 | -2
CCOC(=O)N1CCN(c2c(F)cc3[nH]c(=S)[nH]c3c2Br)CC1 | -6 | 2 | 1 | 71* | -8 | -2
Fc1ccc(-n2cc(CNCCc3ccccn3)c(-c3ccccc3Cl)n2)cc1 | -4 | 0 | -3 | 67* | -10 | 2
Cc1ccc(S(=O)(=O)NCC(=O)N(c2ccccc2)C(C(=O)NCc2ccccc2)c2ccco2)cc1 (centres undefined) | 29* | 1 | 0 | -8 | 1 | -4
O=C(N/N=C/c1c(O)ccc2ccccc12)c1ccc[n+](CCO)c1 | -21 | 2 | 15 | 24 | 20* | 10
COc1ccc(S(=O)(=O)N2CCC(Nc3ccccc3Cl)CC2)cc1 | 1 | -1 | -21 | 61* | x | x
COc1cc(OC)cc(N(C(=O)CNC(=O)c2ccco2)C(C(=O)NCC2CCCO2)c2ccccc2)c1 (centres undefined) | 8 | -3 | -1 | 40 | 0 | -3
CN(c1ccc(C(=O)Nc2ccc3c(c2)OCO3)cc1)S(C)(=O)=O | -5 | 1 | 4 | 43 | 17* | -1
SMILES | NRP1-CendR mod | HNF4A DNA FP | Rpn11 inh | PHOSPHO1 inh | Fh CTSL1 inh | TPT1 inh
Cc1cccc(NCc2n[nH]c(=S)n2-c2ccccc2)c1 | -2 | 0 | 3 | 94* | 2 | -1
CCn1c(SCC(=O)Nc2ccc(-c3nc4ccc(C)cc4s3)cc2)nnc1-c1ccccc1 | x | x | x | 5 | 2 | -3
CCOC(=O)C1(Cc2cccc(OC)c2)CCCN(Cc2nccn2CC)C1 (centres undefined) | -10 | 0 | 4 | 60* | -2 | -3
CC(C)CC(NC(=O)CCl)c1ccccc1 (centres undefined) | 0 | 1 | 3 | -3 | 15 | -2
CCn1c(SCc2nc3ccccc3c(=O)[nH]2)nc2ccccc2c1=O | 0 | -2 | -1 | 22 | 9 | -2
CCOC(=O)c1c(CN2CCN(CCO)CC2)n(C)c2cc(Br)c(OC)cc12 | 5 | 2 | -1 | 4 | 1 | -2
O=C(Cc1ccccc1)NCC(=O)N1CCN(c2ccccc2)CC1 | 27* | 1 | -1 | 47 | 4 | 2
CCOc1ccc(N(CC(=O)NC2CCCC2)C(=O)CCC(=O)Nc2nc(C)cs2)cc1 | 2 | 2 | 3 | 6 | 0 | 2
COc1ccc(N2CCN(C(=O)c3ccc(CS(=O)(=O)c4ccc(Br)cc4)o3)CC2)cc1 | 1 | -1 | -5 | 14 | -3 | -4
C/C(N)=C(/C#N)C(=O)CSc1nncn1-c1ccccc1 | -6 | 4 | 0 | 68* | -3 | -4
Fc1ccc(-c2cc(C(F)(F)F)nc(NCc3cccs3)n2)cc1 | 30* | 3 | -3 | -15 | -3 | 2
CCCOc1ccccc1C(=O)N(Cc1ccco1)C1CCS(=O)(=O)C1 (centres undefined) | -19 | -1 | 6 | 4 | 2 | -6
O=C(CC12CC3CC(CC(C3)C1)C2)N/N=C/c1ccncc1 | 18* | 0 | 1 | 0 | 4 | -5
O=C(COC(=O)c1ccccc1)NCCC1=CCCCC1 | 2 | 2 | -9 | -2 | 6 | -2
O=C(NCC1CC1)c1onc(CSc2nc3ccccc3[nH]2)c1C(=O)NCC1CC1 | 26* | 1 | -16 | 20 | 4 | 0
COC(=O)[C@H](CC(C)C)NC(=O)N1CCC(C)CC1 | 1 | 0 | -2 | 33 | 14 | -2
CCOC(=O)[C@H]1O[C@@H]1C(=O)N[C@@H](CC(C)C)C(=O)NCCC(C)C | 6 | 4 | -1 | 20 | 106* | -3
CC(C)CC(NC(=O)C1CCC(=O)N1)C(=O)NC(CC(C)C)C(=O)N1CCCC1C(N)=O (centres undefined) | 9 | -1 | 4 | 24 | 17* | -1
O=C(CCCN1C(=O)/C(=C/c2ccccc2)SC1=S)Nc1ccc(C(=O)O)c(O)c1 | -20 | 1 | 10 | 48 | 11 | -3
COc1cc2cc(OC(C)=O)c3cc4c(cc3c2c(OC)c1OC)OCO4 | 3 | 9 | x | x | x | x
CCc1ccc(S(=O)(=O)/N=C2\C=C(Nc3ccc(O)cc3)C(=O)c3ccccc32)cc1 | 16 | 2 | 2 | -4 | 63* | 2
Cc1ccc2c(CSc3nnnn3C)cc(=O)oc2c1 | -3 | -5 | 3 | 44 | -2 | -3
Cc1ccc(C(=O)Cn2nc(C)c([N+](=O)[O-])c2C)c(C)c1 | 12 | 0 | -4 | 10 | -5 | 1
COc1ccc(C(=O)Nc2ccc(Cl)cc2C(=O)N2CCOCC2)cc1 | 10 | 0 | -11 | 22 | 2 | -2
